In the library only some 2.3% were active in any assay of this set; here they are far more common.
DENV2 CPE: DENV2-induced cell death inhibition; DENV2-infected cells, cytopathic effect rescue, plate reader; CPE inhibition, % at 9.99 µM; 1.7% of 350,000 active; AID 651640; in the data active = CPE inhibition above about 20%, passing the limit was not always enough; inconclusive = no clear call, values can overlap the other calls; tested in BHK-21 cells
Rtt109 HAT inh: blocks Candida albicans Rtt109/Vps75 acetyltransferase activity | Q5AAJ8 | purified Rtt109/Vps75, ThioGlo CoA-SH fluorescence, 4 h | inhibition, % at 34.9 µM | 0.16% of 330,000 active;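 active = inhibition of at least 50% in every replicate; inconclusive = best replicate reaches 50% inhibition but some replicates fall short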
Target sequence (Q5AAJ8 whole entry, looked up): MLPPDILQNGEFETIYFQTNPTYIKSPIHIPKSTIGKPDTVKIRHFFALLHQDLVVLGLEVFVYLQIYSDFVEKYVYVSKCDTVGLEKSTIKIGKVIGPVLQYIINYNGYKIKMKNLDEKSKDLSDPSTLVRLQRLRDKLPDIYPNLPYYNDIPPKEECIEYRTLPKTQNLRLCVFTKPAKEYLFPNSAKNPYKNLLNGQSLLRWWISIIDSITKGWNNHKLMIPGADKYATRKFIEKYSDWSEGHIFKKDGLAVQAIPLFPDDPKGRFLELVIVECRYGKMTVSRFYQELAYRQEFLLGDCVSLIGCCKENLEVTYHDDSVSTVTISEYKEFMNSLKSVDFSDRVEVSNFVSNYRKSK
PDI turbidity: PDI (human) enzyme inhibition; P07237; PDI insulin aggregation turbidity, A650, 90 min; inhibition, % at 10 µM; 0.052% of 350,000 active;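 active = mean inhibition across replicates of 30% or more, whatever share of single replicates reach that level; inconclusive = mean inhibition below 30% while every single replicate reaches 30%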
ERp5 block: ERp5 (human) disulfide isomerase inhibition; Q15084; ERp5 insulin aggregation, absorbance 650 nm, 90 min; inhibition, % at 9.99 µM; 0.05% of 350,000 active;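 active = mean replicate inhibition above about 25%, with every replicate also reaching it, limit read from the data, passing the limit was not always enough; inconclusive = only one of those two criteria met; inactive = neither criterion met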
SIRT5 inh: inhibitors of human sirtuin-5 desuccinylase; Q9NXA8; AID 652115; Purified SirT5, succinyl-peptide AMC, trypsin-coupled fluorescence; inhibition, % at 15 µM; 1.1% of 330,000 active; in the data active = inhibition above about 15%; inconclusive = no clear call, values can overlap the other calls
Each line names hits and unclear results; the compound was inactive in the other large screens; ! = not active in a repeat.

COc1cc([N+](=O)[O-])c(OC)cc1Nc1ccccc1C(=O)O	none (no result: Rtt109 HAT inh, PDI turbidity, SIRT5 inh)
O=C(CCSc1nnc(-c2ccccc2)o1)N1CCOCC1	DENV2 CPE 27 (no result: Rtt109 HAT inh)
C[C@@H]1CN([C@H](C)CO)C(=O)c2cc(NS(=O)(=O)c3ccc(F)cc3)ccc2O[C@H]1CN(C)Cc1ccc(-c2ccccc2)cc1	DENV2 CPE 30 (no result: Rtt109 HAT inh, PDI turbidity)
C[C@@H]1CCCCO[C@@H](CN(C)C(=O)Nc2ccc(C(F)(F)F)cc2)[C@@H](C)CN([C@H](C)CO)C(=O)c2cc(NC(=O)c3ccncc3)ccc2O1	DENV2 CPE 28 (no result: Rtt109 HAT inh, PDI turbidity, ERp5 block, SIRT5 inh)
C[C@@H]1CN([C@@H](C)CO)C(=O)Cc2cc(NC(=O)Nc3ccc(C(F)(F)F)cc3)ccc2O[C@@H]1CN(C)C(=O)Nc1ccc(F)cc1	none (no result: Rtt109 HAT inh, PDI turbidity)
CCCC#Cc1ccc([C@H]2[C@H](CO)N3CCCCN(Cc4cccnc4)C[C@@H]23)cc1	DENV2 CPE inconclusive (no result: Rtt109 HAT inh, PDI turbidity)
C[C@H](CO)N1C[C@H](C)[C@H](CN(C)Cc2ccccc2C(F)(F)F)OCc2ccccc2-c2c(n(C)c3ccccc23)C1=O	DENV2 CPE 26 (no result: Rtt109 HAT inh, PDI turbidity)
COc1ccc(NC(=O)N[C@@H]2CC[C@@H](CCn3cc(-c4ccccc4)nn3)O[C@@H]2CO)cc1	none (no result: Rtt109 HAT inh, PDI turbidity)
CC(C)NC(=O)N(C)C[C@@H]1OCCCC[C@H](C)Oc2ccc(NS(=O)(=O)c3cccs3)cc2C(=O)N([C@H](C)CO)C[C@@H]1C	none (no result: Rtt109 HAT inh, PDI turbidity)
COc1ccc(C(C(=O)NCc2ccccc2)n2c(-c3ccncc3)nc3ccccc32)cc1 (configuration not stated)	DENV2 CPE 22 (no result: Rtt109 HAT inh, PDI turbidity, SIRT5 inh)
CCOC(=O)c1sc2nc(OCc3cccnc3)cc(C)c2c1N	SIRT5 inh 25 (no result: Rtt109 HAT inh, PDI turbidity)
COCC(=O)N(C)C[C@H]1Oc2cc(C3=CCCCC3)ccc2S(=O)(=O)N([C@@H](C)CO)C[C@H]1C	none (no result: Rtt109 HAT inh, PDI turbidity)
COc1ccc(C#Cc2cnc3c(c2)C(=O)N([C@@H](C)CO)C[C@H](C)[C@H](CN(C)CC2CCCC2)O3)cc1	DENV2 CPE 37 (no result: Rtt109 HAT inh, PDI turbidity)
Cc1ccc(S(=O)(=O)Nc2ccc3c(c2)C(=O)N([C@@H](C)CO)C[C@@H](C)[C@H](CN(C)Cc2ccc(C(F)(F)F)cc2)OCCCC[C@@H](C)O3)cc1	SIRT5 inh 18 (no result: Rtt109 HAT inh, PDI turbidity)
CCC(=O)N1C[C@H]2[C@@H](c3ccccc31)[C@H](CO)N2Cc1cc(F)ccc1F	SIRT5 inh 16 (no result: Rtt109 HAT inh, PDI turbidity)
C/[N+]([O-])=C\CC(=O)c1ccc(-c2ccccc2)cc1	none
CC(C)(C)c1cc(C(c2cccnc2)N2CCN(CCO)CC2)cc(C(C)(C)C)c1O (configuration not stated)	Rtt109 HAT inh 92 (no result: DENV2 CPE)
CCOc1ccc(NS(=O)(=O)c2ccc(C(=O)N3CCCCC3)cc2)cc1	none
O=C(Nc1cccc(F)c1)N1C[C@H]2[C@@H](c3ccccc31)[C@@H](CO)N2C(=O)Cc1ccccc1	none (no result: Rtt109 HAT inh, PDI turbidity)
C[C@H](CO)N1C[C@H](C)[C@H](CN(C)Cc2ccc(C(F)(F)F)cc2)Oc2c(NC(=O)c3ccc(-c4nccs4)cc3)cccc2C1=O	SIRT5 inh 16 (no result: Rtt109 HAT inh, PDI turbidity)
N#C[C@H]1[C@@H](c2ccccc2-c2cccc(F)c2)[C@H](CO)N1C(=O)C1CCC1	none (no result: Rtt109 HAT inh, PDI turbidity)
Cc1noc(C)c1S(=O)(=O)Nc1ccc2c(c1)CC(=O)N([C@@H](C)CO)C[C@@H](C)[C@@H](CN(C)Cc1ccc(C(=O)O)cc1)O2	none (no result: Rtt109 HAT inh, PDI turbidity)
C[C@@H]1CCCCO[C@H](CN(C)S(=O)(=O)c2ccc(Cl)cc2)[C@@H](C)CN([C@H](C)CO)C(=O)c2cc(NC(=O)C3CCCCC3)ccc2O1	none (no result: Rtt109 HAT inh, PDI turbidity)
O=C(Cn1c2[n+](c3ccccc31)CC(O)CS2)c1ccccc1 (configuration not stated)	DENV2 CPE 58
COc1ccccc1C(=O)N1C[C@@H]2[C@H](c3ccccc31)[C@H](CO)N2C(=O)C1CCCC1	DENV2 CPE 22 (no result: Rtt109 HAT inh, PDI turbidity)
COc1cccc(C#Cc2ccc([C@@H]3[C@@H](C#N)N(C(=O)C4CC4)[C@H]3CO)cc2)c1	DENV2 CPE 25.5 (no result: Rtt109 HAT inh, PDI turbidity)
CC(C)C#Cc1cnc2c(c1)C(=O)N([C@@H](C)CO)C[C@@H](C)[C@@H](CN(C)C(=O)C1CCC1)O2	none (no result: Rtt109 HAT inh, PDI turbidity)
COc1ccc(S(=O)(=O)Nc2ccc3c(c2)C(=O)N([C@H](C)CO)C[C@@H](C)[C@@H](CN(C)S(=O)(=O)c2ccccc2)OCCCC[C@@H](C)O3)cc1	SIRT5 inh 24 (no result: Rtt109 HAT inh, PDI turbidity)
O=C(C[C@H]1C[C@@H]2c3cc(NC(=O)CC4CC4)ccc3O[C@@H]2[C@@H](CO)O1)NCc1ccc(-c2ccccc2)cc1	ERp5 block 63 (no result: Rtt109 HAT inh, PDI turbidity)
COc1ccc(S(=O)(=O)Nc2ccc3c(c2)C(=O)N([C@H](C)CO)C[C@@H](C)[C@@H](CN(C)Cc2ccc4c(c2)OCO4)O3)cc1	none (no result: Rtt109 HAT inh, PDI turbidity)
C[C@@H]1CCCCO[C@H](CN(C)C(=O)Cc2ccccc2)[C@H](C)CN([C@@H](C)CO)C(=O)c2cc(NC(=O)Nc3ccc(C(F)(F)F)cc3)ccc2O1	DENV2 CPE 44 (no result: Rtt109 HAT inh, PDI turbidity)
O=C1NC[C@@H](CCCCN2C[C@H](Cc3ccc(O)cc3)N(CC3CCCCC3)C(=O)C2=O)N(CCC2CCCCC2)C1=O	DENV2 CPE 58.8 (no result: Rtt109 HAT inh, PDI turbidity)

Compound activity as filed in PubChem BioAssay.
